The structures appear in SMILES notation. The panel holds about 79,000 compounds, 15% with a hit somewhere; the sample as a whole holds those more often. Unmarked numbers belong to inactive results. Rule as the data show it: active = growth inhibition above about 70%; inactive = the rest.

The text below walks through data of PubChem BioAssay (NCI).

The nature of this test: NCI Yeast Anticancer Drug Screen. Data for the sgs1 mgt1 strain (AID 161).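 Also: 0% = growth of cultures given vehicle only.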 The note with it: S. cerevisiae sgs1 mgt1 strain, at 50.0 µM, stronger effect = higher value. Summed up:
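Yeast cells carrying a defined DNA-repair defect were exposed to test compounds. Growth inhibition was measured relative to vehicle-treated controls.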
Consider `CN1CCCCCCCC(=O)C(OC(=O)c2ccc([N+](=O)[O-])cc2)CCCCCCC1` (stereo not drawn), for which the growth inhibition is 27%.

On to `CN(C)Cc1c[nH]c2nc[nH]c(=O)c12`, for which the growth inhibition is -31.4%.

Consider `Cc1ccc2cc(N)ccc2c1`, for which the growth inhibition was 2.9%.

Regarding `S=C(NCCS)Nc1ccccc1`, the growth inhibition was -2.15%.

Turning to `O=C(O)CN(CC(=O)O)CC(=O)O`, the growth inhibition is -34.4%.

`CC(C)=C1CCC/C1=N\Nc1ccc([N+](=O)[O-])cc1[N+](=O)[O-]`: the growth inhibition is 0.15%.

On to `CCCC(=O)NC(NC1CCCCC1)(C(=O)OCC)C(F)(F)F` (stereo not drawn), for which the growth inhibition is -15.6%.

Take `O=S(=O)(O)c1cc2c3ccccc3ccc2c2ccccc12`: the growth inhibition is 13.8%.

As to `NC(=S)NNc1ccccc1`, the growth inhibition is -0.05%.

As for `Cc1cc(N(CCC#N)CCC#N)ccc1/C=C(\NC(=O)/C=C/c1ccccc1)NC(=O)Nc1ccc(Cl)cc1`, the growth inhibition was -17.9%.

As to `O=C(/C(=C\c1ccc(Cl)cc1)c1ccccc1)c1ccccc1`, the growth inhibition was 4.9%.

On to `COCCOCc1nc(C#N)c(N)o1`, for which the growth inhibition was -36%.

With `C/C(=N\NC(=O)c1ccncc1)c1cccc(Br)c1`, the growth inhibition was 5.35%.

Regarding `c1ccc(CNC2CC3CCC2C3)cc1` (stereo not drawn), the growth inhibition is -10.8%.

As for `CCOC(=O)C1C=NC([N+](=O)[O-])=C1Br` (stereo not drawn), the growth inhibition is 13.4%.

As to `Clc1ccc(Nc2ncco2)cc1Cl`, the growth inhibition was 30.6%.

On to `O=[N+]([O-])c1nccn1CCC[n+]1ccc2ccccc2c1`, for which the growth inhibition was -8.6%.

`CCCCCCCCCCCCCCCc1c(NC(C)(CC)[P+](=O)O)c(=O)n(C)n1C` (stereo not drawn): the growth inhibition is -7.45%.
